Compound activity from PubChem.
Shown is part of a subset that was picked to be rich in hits.
KDM5B inh = blocks human KDM5B histone demethylase activity; Potency, µM (top dose mostly 57.7 µM), actives largely listed as inhibitors; Q9UGL1; 220,000 tested, 2.6% active; AID 1347165; KDM5B demethylase, FDH-coupled NADH fluorescence (FDH is formaldehyde dehydrogenase); active = well fitted inhibition curve with a large enough effect; note: 0% is about no effect; nearly all actives have a fitted effect of over 70% in size
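Compound dilutions met 200 nM (final) KDM5BΔAP for 10 min at room temperature before substrate addition. The substrate mix held 12.5 µM H3K4me3 with cofactors 25 µM α-ketoglutarate and 50 µM Fe²⁺. NADH signal gain over 30 min defined activity.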
* = called active by the depositor; i = inactive. Potency is the fitted concentration of half-maximal effect.

SMILES	KDM5B inh
COc1cc(NC(=O)c2ccc(Cn3cc(Cl)cn3)cc2)ccc1OC(F)F	i
O=C(O)CCC(=O)N1N=C(c2ccc(F)cc2)CC1c1ccc2nccnc2c1 (stereo not drawn)	i
Cc1ccc2c(C)c(C(=O)Nc3nonc3-c3cccs3)oc2c1C	i
CCc1c(C)nc(Nc2nc(C)c3cccc(OC)c3n2)[nH]c1=O	i
Cc1nnc(-c2cc(-c3cccc(F)c3)ccn2)n1Cc1ccccc1	i
Cc1ccc(C(=O)N2CCC(c3nn(C)c4c3COCC4)CC2)cn1	i
Cc1cnc(CCNC(=O)COc2ccccc2)n1C1CCC1	i
CN(C)c1ccc(-c2nn3c(CN4CCCCC4)nnc3s2)cc1	i
COc1ccc(-c2nc(-c3nnn4c3COC(c3ccc(C)cc3)C4)no2)c(OC)c1 (stereo not drawn)	20µM*
CCC(C(=O)NCc1nnc2ccc(-c3ccccc3)nn12)c1ccccc1 (stereo not drawn)	22.4µM*
Cc1cn2nc(C(=O)NCc3ccccc3F)cc2c(N(C)Cc2ccccc2)n1	14.1µM*
COc1ccc(CCNC(=O)CSc2nc(-c3ccc(Cl)cc3)nc3cc(=O)[nH]n23)cc1OC	i
Fc1cccc(OCc2cc(-c3ccccc3)on2)c1	i
CN(C)S(=O)(=O)N(CC(=O)N1CCN(c2ccccc2)CC1)c1ccc(F)cc1	i
Cc1cc(CNC(=O)c2cc(-c3ccccc3F)cc3c2OCCN3C)no1	31.6µM*
CC[C@H]1CN(C(=O)c2ccc(F)cc2)CC[C@H]1CC(=O)NCCOC	i
CC1(C(=O)NCc2cccnc2)CN(Cc2ccccc2)Cc2ccc(N3CCOCC3)nc21 (stereo not drawn)	25.1µM*
CC1(COCC2CC2)COc2ccc(C(=O)Nc3ccc4[nH]ccc4c3)cc2N1 (stereo not drawn)	i
CN(C)C(=O)N1CCCN(c2nc3ncccc3o2)CC1	28.2µM*
CCOc1cc2c(cc1NC(=O)CCC(=O)c1ccc(C)cc1)OC(C)C2 (stereo not drawn)	i
Cn1cc(C(=O)N2CCC3(CC2)CN(c2ncccn2)CC3CO)cn1 (stereo not drawn)	25.1µM*
CCc1nnsc1C(=O)N(C)Cc1ccc(Cl)c(Cl)c1	i
O=S1(=O)C=CC(N(Cc2ccccc2)Cc2cccc(F)c2)C1 (stereo not drawn)	i
CCOP(=O)(OCC)c1nc(Cc2ccccc2)oc1NCc1ccc2c(c1)OCO2	i
CCC1CCC(C(=O)Nc2ccc(Br)cc2)CC1 (stereo not drawn)	i
SMILES	KDM5B inh
COC(=O)c1ccc(COC(=O)CC23CC4CC(CC(Br)(C4)C2)C3)o1	i
N#C/C(=C/c1ccccc1)S(=O)(=O)c1ccc(F)cc1	i
O=C(Nc1ccccc1C(=O)N1CCCCC1)c1cnc2ccccc2n1	i
COc1ccc(OC)c(NC(=O)NCc2nc(-c3cccc(Cl)c3)oc2C)c1	i
O=C(NCCCc1ccccc1)c1ccc(N2CC3CC(C2)[C@H]2CCCC(=O)N2C3)nc1 (stereo partly drawn)	i
O=C(Cc1ccc(F)cc1)N1CCc2nc(-c3ccc(Cl)cc3)nc(-c3ccccc3)c2C1	i
NC(=O)C(Sc1ncc(C(F)(F)F)cc1Cl)c1ccccc1 (stereo not drawn)	i
CCN(CC)S(=O)(=O)c1ccc(NCc2ccccc2C#N)cc1	i
O=C(N[C@@H]1CN(C2CCC2)C[C@H]1CO)c1cnccn1	i
CCSc1nc(-c2ccc(C)cc2)nc2c1COC(C)(C)C2	i
COCC(=O)N1CCCN(Cc2cccnc2)c2ccccc21	i
CC(C)c1nnc(NC(=O)C2CC(c3cccc(F)c3)=NO2)s1 (stereo not drawn)	i
Cc1ccc(Nc2cc(C)nc3c(C)cc(C)c([N+](=O)[O-])c23)cc1	i
Cc1ccccc1-n1cc(-c2ccnc(NC3CCN(C)CC3)n2)cn1	28.2µM*
NC(=O)c1ccc(COC(=O)c2ccccc2-c2ccccc2)cc1	i
CN1C[C@H](O)C[C@H]1c1nnc2n1CCN(C(=O)CC1CCCCC1)CC2	i
FC(F)(F)c1cccc2c(N3CCC4(CCCN4Cc4ncc[nH]4)CC3)ccnc12	28.2µM*
Cc1ccc(-n2cc(C(=O)N3CCc4ccccc4C3)nn2)cc1	i
CCC(=O)N1CCCCCC1c1nnc(-c2ccccc2)o1 (stereo not drawn)	i
Cn1c(=O)c2nc(Cl)n(Cc3ccccc3)c2n(C)c1=O	i
COC(=O)c1nc2ccccc2nc1N1CCN(c2cc(C)ccc2C)CC1	i
COc1cc(NC(=O)N[C@H]2CO[C@H]3[C@@H]2OC[C@@H]3Nc2nccc(-c3ccc(N(C)C)cc3)n2)cc(OC)c1	i
CNC(=O)c1cnn2c1CN(C(=O)c1ccccc1)CC2	i
Cc1cc(C)c(CNC(=O)c2nc(-c3cccc(O)c3)cc3[nH]ccc23)c(=O)[nH]1	31.6µM*
COc1ccc(OC)c(CN2CCNc3cnc(Nc4cccnc4)cc3C2)c1	25.1µM*
SMILES	KDM5B inh
C/C(=N\NC(=O)c1cccs1)c1ccc(C)cc1	i
Cc1ccc(-c2nnc([C@H]3CCN(Cc4ncc[nH]4)C3)o2)cc1	35.5µM*
COC(=O)[C@H](NC(=O)Nc1cc(C)cc(C)c1)C(C)C	i
C/C(=N\Nc1ccc(F)cc1)c1sc2ccc(Cl)cc2c1C	i
O=C(O)CNS(=O)(=O)c1ccccc1C(F)(F)F	i
c1cncc(-c2cc(-c3cccc4cc[nH]c34)cn3cncc23)c1	35.5µM*
O=C(Nc1ccccc1O)c1cc(-c2cccnc2)nc2ccccc12	i
CC1(C(=O)NCCN2CCOCC2)CCCc2cnc(NCc3ccccc3)nc21 (stereo not drawn)	35.5µM*
CC(C)C(=O)N1CCC2(CC1)NCCc1c2[nH]c2ccccc12	i
CCC(=O)Nc1ccc(C2(C(=O)N3CCN(c4ccccc4)CC3)CCC2)cc1	i
COc1cnc(CSc2nc(C)cs2)cc1OCC(=O)N1CCc2ccccc21	i
COc1cc(O)ccc1CN1CCn2nnc(CCC(=O)N3CCCC3)c2C1	14.1µM*
O=C(C1CCCN1c1nnc(N2CCCC2=O)s1)N1CCN(c2cccc(Cl)c2)CC1 (stereo not drawn)	i
Cc1ccc(Nc2ccc([N+](=O)[O-])c3cnccc23)cc1	i
CSc1cccc(NC(=O)Cn2c(-c3ccc(Cl)cc3)nc(C)c(CCO)c2=O)c1	i
COCCCNC(=O)c1cc(C)nc2onc(C3CCNCC3)c12	i
N#Cc1ccccc1S(=O)(=O)N[C@H]1CO[C@H]2[C@@H]1OC[C@H]2OC(=O)NC1CCCCC1	i
O=C(NCc1noc(Cc2cccs2)n1)[C@H]1CCC[C@@H](O)C1	i
CC(C)(C)c1cc(SC2(Sc3cc(C(C)(C)C)c(O)c(C(C)(C)C)c3)C(=O)Nc3ccccc32)cc(C(C)(C)C)c1O	i
CN(C)c1ccc(NC(=O)c2cc(C(C)(C)C)cc(C(C)(C)C)c2)cc1	i
CN1CC2(CCCN(CC3CC3)C2)c2cc(C(=O)NCCc3ccccn3)ccc21 (stereo not drawn)	39.8µM*
O=C(c1ccc(OC2CCN(Cc3c[nH]c4ccccc34)CC2)cc1)N1CCCCC1	i
NC(=O)Cc1c[nH]c2ncc(-c3cccc(N4CCOCC4)c3)cc12	i
CN1CCN(C(=O)CC[C@@H]2CNC(=O)[C@@H]3C[C@H](NC(=O)c4ccccc4)CN23)CC1	i
O=[S+]1([O-])NC2(CCN(CC3CCCC3)CC2)COc2ccccc21	79.4µM*
Cc1cc(C)cc(NC(=O)CSc2nc3ncccc3[nH]2)c1	i
O=C(CCC1CCCO1)NC1CCCCC1 (stereo not drawn)	i
